The values that follow come from PubChem BioAssay (NCI).

Compounds without any hit were thinned out: in the full panel of roughly 79,000, 15% have a hit. A number with no mark means an inactive call. Calls of active or inactive are those of the source. No stated cut-off is given here; in the data, active means growth inhibition above about 70%; inactive means the rest.

The experiment is described as follows: NCI Yeast Anticancer Drug Screen. Data for the rad14 strain (AID 159).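 Further: 0% = growth of vehicle-treated control cultures.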 The following applies: S. cerevisiae rad14 strain growth inhibition, active compounds read high. As for the experimental part: Growth inhibition of yeast strains with defined genetic alterations is measured as a screen for potential anti-cancer activity. Selected strains with alterations in DNA damage repair or cell cycle control were exposed to compounds and growth inhibition was measured relative to vehicle treated controls. The strain used in this assay is rad14

For the compound `Oc1ccc(NCn2c(=S)sc3ccccc32)cc1`, the growth inhibition (at 1.2 µM) is -11%; the growth inhibition (at 3.7 µM) is -8%; the growth inhibition (at 11.0 µM) was -6%; the growth inhibition (at 33.0 µM) was 62%; the growth inhibition (at 100.0 µM) was 98% (active).
The matching figures for `O=C1c2ccccc2C(=O)c2c(NC3CCCCC3)ccc(Nc3ccc(S(=O)(=O)O)cc3)c21`: 2%, -4%, 2%, 48% and 71% (active).
In the same order, the values of `N#CN=Nc1cc(Cl)c(N=NC#N)cc1Cl` are 1%, 4%, 11%, 32% and 85% (active).
In the same order, the values of `CSC(=S)Nc1cc(C)ccn1` are -26%, -12%, 42%, 24% and 75% (active).
On to `CCOC(=O)C1=C(C(=O)c2ccccc2)C(c2ccccc2[N+](=O)[O-])C(C(=O)c2ccccc2)=C(C(=O)OCC)N1`, for which the growth inhibition by setting is: (at 1.2 µM) 0%; (at 3.7 µM) 2%; (at 11.0 µM) 8%; (at 33.0 µM) 9%; (at 100.0 µM) 29%.
Turning to `O=C(O)C1CCCCC1c1c2ccc(=O)c(O)c-2oc2c(O)c(O)ccc12` (stereo not given), the growth inhibition (at 1.2 µM) was -17%; the growth inhibition (at 3.7 µM) is -7%; the growth inhibition (at 11.0 µM) is -9%; the growth inhibition (at 33.0 µM) is 19%; the growth inhibition (at 100.0 µM) was 84% (active).
The matching figures for `CCCC/C=C/C(CC)(C(=O)OCC)C(=O)OCC`: -2%, -5%, -2%, -1% and 1%.
In the same order, the values of `CC(=O)Oc1cc(-c2cc(OC(C)=O)c(OC(C)=O)c3ccccc23)c2ccccc2c1OC(C)=O` are 1%, 3%, 7%, 43% and 95% (active).
